PubChem BioAssay (NCI)
The panel holds about 79,000 compounds, 15% with a hit somewhere; the sample as a whole holds those more often. The source made the active and inactive calls. Rule as the data show it: active = growth inhibition above about 70%; inactive = the rest.

What was measured:
[1] = NCI Yeast Anticancer Drug Screen. Data for the rad52 strain (AID 147);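 also: 0% = growth of vehicle-treated control cultures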; conditions: S. cerevisiae rad52 mutant growth inhibition, stronger effect = higher value
How it was run: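 Vehicle-treated cultures served as the reference for growth inhibition of compound-exposed yeast bearing a DNA repair mutation.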

[2] = NCI Yeast Anticancer Drug Screen. Data for the wt1 strain (AID 149);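 also: 0% = growth of vehicle-treated wt1 cultures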; conditions: S. cerevisiae wt1 strain (SPY 50644) growth inhibition, stronger effect = higher value
How it was run: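 Measured: growth of wt1 yeast under compound versus vehicle treatment, reported as inhibition.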

[3] = NCI Yeast Anticancer Drug Screen. Data for the rad50EPP+ strain (AID 151);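 also: 0% = growth of vehicle-treated control cultures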; conditions: S. cerevisiae rad50 mutant strain, stronger effect = higher value
How it was run: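 In this screen, rad50EPP+ yeast were exposed to compounds. Growth inhibition was scored against vehicle-treated controls.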

[4] = NCI Yeast Anticancer Drug Screen. Data for the mgt1 strain (AID 153); conditions: S. cerevisiae mgt1 mutant growth inhibition, stronger effect = higher value
How it was run: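 mgt1 strain exposed; growth vs vehicle control recorded as inhibition.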

[5] = NCI Yeast Anticancer Drug Screen. Data for the rad50 strain (AID 155);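 also: 0% = growth of vehicle-only cultures of the same strain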; conditions: S. cerevisiae rad50 strain growth inhibition, stronger effect = higher value
How it was run: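 Growth of the mutant yeast was measured after compound exposure and referenced to vehicle-treated cultures.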

[6] = NCI Yeast Anticancer Drug Screen. Data for the mec2-1 strain (AID 157); conditions: S. cerevisiae mec2-1 strain, stronger effect = higher value
How it was run: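 Vehicle-treated cultures served as reference for growth inhibition of compound-exposed mec2-1 yeast.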

[7] = NCI Yeast Anticancer Drug Screen. Data for the rad14 strain (AID 159);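 also: 0% = growth of vehicle-treated control cultures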; conditions: S. cerevisiae rad14 strain growth inhibition, stronger effect = higher value
How it was run: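 Here, inhibition of yeast growth was measured after compound exposure, using a strain with a genetic defect in DNA damage repair and vehicle-treated cultures as the reference.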

[8] = NCI Yeast Anticancer Drug Screen. Data for the sgs1 mgt1 strain (AID 161);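 also: 0% = growth of cultures given vehicle only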; conditions: S. cerevisiae sgs1 mgt1 strain, stronger effect = higher value
How it was run: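 Genetically altered yeast, compound exposure, growth inhibition relative to vehicle.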

[9] = NCI Yeast Anticancer Drug Screen. Data for the CLN2oe strain (AID 163);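 also: 0% = growth of vehicle-only control cultures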; conditions: S. cerevisiae CLN2oe strain, stronger effect = higher value
How it was run: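 Inhibition relative to vehicle-treated yeast is reported. Cells: strain with genetic alteration in cell-cycle control, grown with compound.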

[10] = NCI Yeast Anticancer Drug Screen. Data for the cln2 rad14 strain (AID 165);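 also: 0% = growth equal to vehicle treated cultures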; conditions: S. cerevisiae cln2 rad14 strain, stronger effect = higher value
How it was run: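 Each compound was tested on cln2 rad14 yeast. Inhibition of growth was calculated against vehicle-exposed controls.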

[11] = NCI Yeast Anticancer Drug Screen. Data for the bub3 strain (AID 167); conditions: S. cerevisiae bub3 mutant strain, stronger effect = higher value
How it was run: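 Whole-cell yeast assay. The mutant strain was incubated with compounds, and growth inhibition was determined by comparison with vehicle-treated cells.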

[12] = NCI Yeast Anticancer Drug Screen. Data for the wt2 strain (AID 169);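 also: 0% = growth of vehicle-treated yeast cultures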; conditions: S. cerevisiae wt2 strain growth inhibition, stronger effect = higher value
How it was run: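 Inhibition of yeast growth was determined after compound treatment, normalised to controls receiving only vehicle.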

[13] = NCI Yeast Anticancer Drug Screen. Data for the mlh1 strain (AID 171);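 also: 0% = growth of vehicle-treated control cultures of the same strain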; conditions: S. cerevisiae mlh1 strain growth inhibition, stronger effect = higher value
How it was run: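 Vehicle-normalised growth inhibition of a repair- or checkpoint-altered yeast strain following compound treatment.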

[14] = NCI Yeast Anticancer Drug Screen. Data for the sgs1 strain (AID 173);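 also: 0% = growth of vehicle-only control cultures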; conditions: S. cerevisiae sgs1 mutant, stronger effect = higher value
How it was run: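 Screen format: yeast with repair or checkpoint alterations, compound exposure, growth read relative to vehicle.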

[15] = NCI Yeast Anticancer Drug Screen. Data for the mlh1 rad18 strain (AID 175); conditions: S. cerevisiae mlh1 rad18 strain growth inhibition, stronger effect = higher value
How it was run: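 Vehicle-treated cultures served as the reference for growth inhibition in a yeast strain carrying DNA damage repair alterations exposed to each compound.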

[16] = NCI Yeast Anticancer Drug Screen. Data for the rad18 strain (AID 177); conditions: S. cerevisiae rad18 mutant growth inhibition, stronger effect = higher value
How it was run: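 Test articles were incubated with altered yeast defective in DNA damage repair. Results are given as inhibition of growth versus vehicle.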

[17] = at 5.0 µM (retest, dose inferred, filed as 0.5)
[18] = at 50.0 µM (retest, dose inferred, filed as 5.0)

Measured: growth inhibition

COC1=CCC23C(=O)C=CC(=O)C2(C1)C(=O)c1ccccc1C3=O (stereo unspecified)
inactive: [1]; at 1.2 µM -40% | [1]; at 3.7 µM -35% | [1]; at 11.0 µM 12% | [1]; at 33.0 µM 54% | [2]; at 1.2 µM -34% | [2]; at 3.7 µM -24% | [2]; at 11.0 µM -16% | [2]; at 33.0 µM -1% | [3]; at 1.2 µM 19% | [3]; at 3.7 µM 17% | [3]; at 11.0 µM 25% | [3]; at 33.0 µM 30% | [3]; at 100.0 µM 62% | [4]; at 1.2 µM -24% | [4]; at 3.7 µM -14% | [4]; at 11.0 µM 6% | [4]; at 33.0 µM 40% | [5]; at 1.2 µM -27% | [5]; at 3.7 µM -47% | [5]; [17] 19% | [5]; at 11.0 µM 12% | [5]; at 33.0 µM 52% | [5]; at 50.0 µM 65.8% | [6]; at 1.2 µM 8% | [6]; at 3.7 µM -4% | [6]; [17] 20% | [6]; at 11.0 µM -11% | [6]; at 33.0 µM 34% | [6]; at 50.0 µM 55.5% | [7]; at 1.2 µM -24% | [7]; at 3.7 µM 2% | [7]; at 11.0 µM 1% | [7]; at 33.0 µM 50% | [8]; [17] -2% | [9]; at 1.2 µM 17% | [9]; at 3.7 µM 8% | [9]; at 11.0 µM 18% | [9]; at 33.0 µM 38% | [10]; [17] 0% | [10]; [18] -49% | [10]; at 50.0 µM 36.5% | [11]; at 1.2 µM -30% | [11]; at 3.7 µM -38% | [11]; [17] 2% | [11]; at 11.0 µM -29% | [11]; at 33.0 µM 15% | [12]; at 1.2 µM -11% | [12]; at 3.7 µM -5% | [12]; at 11.0 µM 23% | [12]; at 33.0 µM 40% | [13]; at 1.2 µM -11% | [13]; at 3.7 µM -25% | [13]; at 11.0 µM -2% | [13]; at 33.0 µM 54% | [14]; at 1.2 µM 10% | [14]; at 3.7 µM -6% | [14]; at 11.0 µM 24% | [14]; at 33.0 µM 61% | [15]; [17] 26% | [15]; at 50.0 µM 68.2% | [16]; at 1.2 µM -21% | [16]; at 3.7 µM -20% | [16]; at 11.0 µM 32% | [16]; at 33.0 µM 44%
active: [1]; at 100.0 µM 89% | [2]; at 100.0 µM 93% | [4]; at 100.0 µM 93% | [5]; [18] 72% | [5]; at 100.0 µM 87% | [6]; [18] 88% | [6]; at 100.0 µM 91% | [7]; at 100.0 µM 92% | [8]; [18] 76% | [8]; at 50.0 µM 74.7% | [9]; at 100.0 µM 92% | [11]; [18] 78% | [11]; at 50.0 µM 74.4% | [11]; at 100.0 µM 91% | [12]; at 100.0 µM 93% | [13]; at 100.0 µM 95% | [14]; at 100.0 µM 93% | [15]; [18] 84% | [16]; at 100.0 µM 83%

CNC(=O)OCc1c2ccncc2c(C)c2c1[nH]c1ccccc12
inactive: [1]; at 1.2 µM 59% | [2]; at 1.2 µM 2% | [2]; at 3.7 µM 6% | [2]; at 11.0 µM 6% | [2]; at 33.0 µM 21% | [2]; at 100.0 µM 56% | [3]; at 1.2 µM 1% | [3]; at 3.7 µM 17% | [3]; at 11.0 µM 14% | [3]; at 33.0 µM 31% | [3]; at 100.0 µM 45% | [4]; at 1.2 µM 2% | [4]; at 3.7 µM 21% | [4]; at 11.0 µM 18% | [4]; at 33.0 µM 34% | [4]; at 100.0 µM 55% | [5]; at 1.2 µM 33% | [5]; [17] 61% | [5]; at 50.0 µM 56.4% | [6]; at 1.2 µM 13% | [6]; at 3.7 µM 60% | [6]; [17] 56% | [7]; at 1.2 µM 23% | [8]; [17] 40% | [8]; [18] 13% | [8]; at 50.0 µM 51.5% | [9]; at 1.2 µM 6% | [9]; at 3.7 µM 19% | [9]; at 11.0 µM 21% | [9]; at 33.0 µM 34% | [9]; at 100.0 µM 57% | [10]; [17] 44% | [11]; at 1.2 µM -41% | [11]; at 3.7 µM -56% | [11]; [17] -12% | [11]; at 11.0 µM -27% | [11]; at 33.0 µM 0% | [11]; [18] -48% | [11]; at 50.0 µM -12.1% | [11]; at 100.0 µM 39% | [12]; at 1.2 µM -17% | [12]; at 3.7 µM -21% | [12]; at 11.0 µM -9% | [12]; at 33.0 µM -1% | [12]; at 100.0 µM 42% | [13]; at 1.2 µM 6% | [13]; at 3.7 µM 20% | [13]; at 11.0 µM 26% | [13]; at 33.0 µM 38% | [13]; at 100.0 µM 66% | [14]; at 1.2 µM 67% | [15]; [17] 33%
active: [1]; at 3.7 µM 82% | [1]; at 11.0 µM 88% | [1]; at 33.0 µM 90% | [1]; at 100.0 µM 88% | [5]; at 3.7 µM 72% | [5]; at 11.0 µM 82% | [5]; at 33.0 µM 86% | [5]; [18] 75% | [5]; at 100.0 µM 82% | [6]; at 11.0 µM 84% | [6]; at 33.0 µM 90% | [6]; [18] 89% | [6]; at 50.0 µM 73.8% | [6]; at 100.0 µM 87% | [7]; at 3.7 µM 80% | [7]; at 11.0 µM 89% | [7]; at 33.0 µM 92% | [7]; at 100.0 µM 89% | [10]; [18] 84% | [10]; at 50.0 µM 83.2% | [14]; at 3.7 µM 76% | [14]; at 11.0 µM 84% | [14]; at 33.0 µM 85% | [14]; at 100.0 µM 84% | [15]; [18] 71% | [15]; at 50.0 µM 82.8% | [16]; at 1.2 µM 89% | [16]; at 3.7 µM 93% | [16]; at 11.0 µM 93% | [16]; at 33.0 µM 91% | [16]; at 100.0 µM 87%
